Molecular target: CCNA1
Assay: pooled miR-30 sensor sort-seq; sequence = guide strand
Settings: shRNA
Note: reference of the scale not given here.

Sequence | sensor-assay potency score (higher = more potent)
TTGTAAACAACATTAGTTGATC | -0.494
TAATTGCTTGCTGAGGTCGATG | -1.07
TTAGCCAGGTTCTCAGTCCTGA | -0.236
TAGAACTTTCAGAAGCAAGTGT | 0.493
TTGCTTGCTGAGGTCGATGGGG | -0.835
TATATCTCTTCATATTTCGAAG | -1.14
TTTTGTGTATGTATCATCGGTG | 0.2
TTTGTGTATGTATCATCGGTGA | -0.746
TGAGTATCTGACAAGCATCGGG | 0.0337

Molecular target: CCNG1
Assay: as above
Settings: shRNA

Sequence | sensor-assay potency score (higher = more potent)
TAGCATTTCACATTTAGGCTTT | 0.478
TTAGCTTTGATTTGAATGCTTC | 0.215
TTCTATTGATTTTACAGCCAAA | -1.32
TTGGCTGACATCTAGACTCCTG | 0.244
TTGACTTTCCAACACACCTTCT | -0.557
TTTGACTTTCCAACACACCTTC | 0.153
TTCAACTTCTGAACATTTGGTT | 0.69
TCTGAAGACATTCTATTCCTTC | -0.269
TTAGTCTCAAACCACAGACCTT | -1.23
TTGGATACAAGCTCTTGCCAGA | -0.511
TACATTTGTGAAATGTTGCTTT | 0.17
TTCATTTTAGACAGGAATCTGT | 0.0756
TTTGGATACAAGCTCTTGCCAG | -0.48
TTTAGACAGGAATCTGTCCAGT | -0.19
TAGTCTTGCAGTCATTCTGAGG | -1.44
TTAACTCTACACACTTCTGTGC | 0.175
TAGTCTCAAACCACAGACCTTT | -0.816
TTCTGTTAACTCTACACACTTC | -0.348
TTAGTCTTGCAGTCATTCTGAG | -0.381
TTTTAGACAGGAATCTGTCCAG | 0.0176
TTCAGTTGAGCTTCTAGTCTTT | 0.39

Molecular target: CD180
Assay: as above
Settings: shRNA

Sequence | sensor-assay potency score (higher = more potent)
TAGAGATGTAGTGTATAGCATT | -1.05
TAGTAGAGTTCTGCAGACCATT | -1.3
TACACTGAGAACTAATTTCTTG | -0.423
TTTAACTGCAAAAAATAGCAGA | -0.349
TTGTGTTTGGTAGAGTGTCAGG | -0.807
TTTAACATTATTGCCATTGAAG | -1.17
TAGCTGAGGACATTCTTTGAAT | -0.948
TTGAGTTGCAGACTGCAGCAGT | 0.0591
TAAATTAATGGTGCTCTGCTGG | -0.664
TGAAGTAGGTTGGTCTTCGTGA | -0.298
